Laboratory results taken from article PMC5540273 (PLoS ONE, 2017).

Assays:
Settings in all cases: concentration: 1 μM,replicates: in singlicate; n = 1
[1] = tested on: AAK1
[2] = tested on: ABL2
[3] = tested on: ACVR1B
[4] = tested on: ACVR1
[5] = tested on: ACVR2A
[6] = tested on: ACVR2B
[7] = tested on: ACVRL1
[8] = tested on: T1, ADCK3
T1 construct: gene CABC1

[9] = tested on: ABL1-nonphosphorylated
[10] = tested on: ABL1-phosphorylated
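Further: KINOMEscan kinase panel screen.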

Structure (SMILES)	%Inh [1] [%]	%Inh [2] [%]	%Inh [3] [%]	%Inh [4] [%]	%Inh [5] [%]	%Inh [6] [%]	%Inh [7] [%]	%Inh [8] [%]	%Inh [9] [%]	%Inh [10] [%]
Cc1ccc(-n2nc(C(C)(C)C)cc2NC(=O)Nc2ccc(OCCN3CCOCC3)c3ccccc23)cc1 [GW839464]	2	22	0	18	0	3	0	21		
C=CC(=O)Nc1cc2c(Nc3ccc(F)c(Cl)c3)ncnc2cc1OCCCN1CCOCC1 [GW781483]	0	70	3	38	0	0	7	0		
CCN(CC)CCOc1ccc(Nc2ncc3cc(-c4c(Cl)cccc4Cl)c(=O)n(C)c3n2)cc1 [SB-601273]	48	99.6	100	100	97.3	99.7	87	96.5	100	100
NC(=O)c1cc(-c2ccccc2)cc2c(C3CCNCC3)c[nH]c12 [GSK301362]	9	22	0	52	0	6	0	0	2	0
O=C(NCCCN1CCOC1=O)c1cnc(NCc2cc(Cl)ccc2Cl)nc1NC1CCCC1	2	22	0	14	5	19	24	24	73	25
Cc1occc1-c1nc(N)c(OC[C@@H](N)Cc2c[nH]c3ccccc23)cc1-c1cc2c(C)n[nH]c2cn1 [GSK1660450]	68	51	0	0	0	0	0	16	16	52
CNC(=O)c1ccccc1Sc1ccc2c(/C=C/c3ccccn3)n[nH]c2c1	47	88	21	0	0	0	0	0		
